Each structure is given as a SMILES string. This is part of a sample that, as a whole, favours compounds with a hit. Of some 83,000 tested, about 20% had one in any assay.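 Cell lines were cultured in 96-well plates, exposed to a single compound concentration, and assessed for percent growth 48 hours later.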 A number with no mark means an inactive call. Activity calls are given as the source filed them. How the source made its calls: active means growth percent below 10; inactive means the rest.

Among the test systems are NCI-H23 lung; NCI-H226 lung; NCI-H322M lung; HOP-62 NSCLC; NCI-H460 lung; HOP-92 NSCLC; NCI-H522 lung; A549/ATCC NSCLC; 786-0 renal; COLO 205 colon.
What all share (assay): NCI-60 one-dose screen, 48 h (100 = growth as untreated, 0 = no growth, -100 = all killed)
Common to all, as to conditions: 10 µM unless noted

As to `N#Cc1c(-c2ccccc2)nc(SCc2nnc(-c3ccc(Cl)cc3)o2)[nH]c1=O`, the growth was 105% with NCI-H23 lung; 97.2% in the assay on NCI-H226 lung; 104% in the assay on NCI-H322M lung; 63.7% with HOP-62 NSCLC; 105% in the assay on NCI-H460 lung; 78.8% in the assay on HOP-92 NSCLC. The growth is 71.2% with NCI-H522 lung, 78.2% with A549/ATCC NSCLC, 89.2% in the assay on 786-0 renal and 89.3% in the assay with COLO 205 colon.

For the compound `CCN(CC)c1ccc(CNc2cc(C)nc3ccccc23)cc1`, the growth in the assay with NCI-H23 lung was 26.9%; in the assay with NCI-H226 lung it was 56.2%; in the assay with NCI-H322M lung, 80.3%; in the assay on HOP-62 NSCLC, 77.1%; with NCI-H460 lung, 58.2%; in the assay on HOP-92 NSCLC it was 49.6%. For the same compound, the growth is 53.5% with NCI-H522 lung, 72.7% in the assay on A549/ATCC NSCLC, 79.1% in the assay on 786-0 renal and 1.94% (active) with COLO 205 colon.

With `CCCCNC(=O)Oc1ccc(/C(=C(/C)Cc2ccc(OC)cc2)c2ccc(OCCN3CCCCC3)cc2)cc1`, the growth is 81.6% in the assay on NCI-H23 lung; 90.5% in the assay on NCI-H226 lung; 92% in the assay with NCI-H322M lung; 84.1% in the assay with HOP-62 NSCLC; 33.6% with NCI-H460 lung; 63.4% in the assay with HOP-92 NSCLC. The growth in the assay with NCI-H522 lung was 81.2%; in the assay on A549/ATCC NSCLC, 61%; with 786-0 renal, 66.7%; with COLO 205 colon, 34.9%.

Regarding `O=C(Nc1cnc(Nc2ccc(N3CCOCC3)nc2)nc1Oc1ccc(C(F)(F)F)cc1)c1ccncc1`, the growth is 70% with NCI-H23 lung; 92.8% in the assay with NCI-H226 lung; 87.3% in the assay on NCI-H322M lung; 93.1% with HOP-62 NSCLC; 74.3% in the assay with NCI-H460 lung; 94.1% with HOP-92 NSCLC. The growth with NCI-H522 lung was 82.8%; in the assay on A549/ATCC NSCLC, 80.5%; in the assay with 786-0 renal, 96.8%; in the assay with COLO 205 colon, 99.8%.

As for `Cc1ccc(-c2csc(N(C(=O)N3CCN(c4cc5c(cc4F)c(=O)c(C(=O)O)cn5C4CC4)CC3)c3ccccc3)n2)cc1`, the growth is -0.349% (active) in the assay with NCI-H23 lung; 7.91% (active) with NCI-H226 lung; 4.96% (active) in the assay on NCI-H322M lung; 4.78% (active) in the assay with HOP-62 NSCLC; 5.91% (active) in the assay on NCI-H460 lung; -18% (active) in the assay on HOP-92 NSCLC. Also, the growth is -0.464% (active) in the assay with NCI-H522 lung, 13.7% in the assay with A549/ATCC NSCLC, 4.6% (active) with 786-0 renal and 8.13% (active) in the assay on COLO 205 colon.

Regarding `COC(=O)c1nc(-c2ccccc2)oc1S(=O)(=O)NCC(c1ccc(Cl)cc1)N1CCOCC1` (stereo not given), the growth with NCI-H23 lung was 89.1%; in the assay with NCI-H226 lung it was 90.7%; with NCI-H322M lung, 98.3%; in the assay with HOP-62 NSCLC, 96.3%; in the assay on NCI-H460 lung, 87.2%; with HOP-92 NSCLC, 70.9%. Further, the growth in the assay with NCI-H522 lung is 23.8%; with A549/ATCC NSCLC, 90.5%; in the assay with 786-0 renal, 51.9%; in the assay with COLO 205 colon, 78.1%.

As to `Clc1c(Cl)[n+](Cc2ccc3ccccc3c2)cn1Cc1ccc2ccccc2c1`, the growth is 32.8% in the assay with NCI-H23 lung; 44.4% with NCI-H226 lung; 51% in the assay on NCI-H322M lung; -27.6% (active) in the assay on HOP-62 NSCLC; 26.1% in the assay on NCI-H460 lung; -12.1% (active) with HOP-92 NSCLC. The growth is -52.5% (active) with NCI-H522 lung, 52.5% in the assay on A549/ATCC NSCLC, -8.06% (active) with 786-0 renal and -73.9% (active) in the assay with COLO 205 colon.

For the compound `COc1ccc(CCN2C(=O)/C(=C/c3ccc(C4Oc5ccccc5C5CC(c6ccccc6)=NN54)cc3)SC2=S)cc1` (stereo not given), the growth in the assay on NCI-H23 lung was 100%; in the assay on NCI-H226 lung it was 105%; in the assay on NCI-H322M lung, 108%; in the assay on HOP-62 NSCLC it was 98.1%; with NCI-H460 lung it was 110%; in the assay on HOP-92 NSCLC, 111%. Besides, the growth in the assay with NCI-H522 lung is 96%; in the assay on A549/ATCC NSCLC it was 108%; in the assay on 786-0 renal, 106%; with COLO 205 colon it was 107%.

For the compound `COc1ccc(-c2ccc(-c3ccc(C(=N)N)nc3)s2)cc1Cl`, the growth with NCI-H23 lung was 41.2%; in the assay on NCI-H226 lung it was 77.7%; in the assay with NCI-H322M lung, 15.7%; in the assay on HOP-62 NSCLC, -30.8% (active); in the assay on NCI-H460 lung, -80.3% (active); in the assay with HOP-92 NSCLC it was 84.4%. Moreover, the growth in the assay on NCI-H522 lung is -47.3% (active); in the assay on A549/ATCC NSCLC it was -32.3% (active); with 786-0 renal it was -89.7% (active); with COLO 205 colon, -56% (active).

`COc1ccc(-c2nc(/C=C3\C(=O)N(C)c4ccccc43)c3ccccn23)cc1`: the growth is 76.2% with NCI-H23 lung; 63.8% in the assay on NCI-H226 lung; 88.3% in the assay with NCI-H322M lung; 62.7% in the assay on HOP-62 NSCLC; 63.4% in the assay on NCI-H460 lung; 84.1% in the assay on HOP-92 NSCLC. In addition, the growth with NCI-H522 lung is 58.7%; in the assay with A549/ATCC NSCLC it was 88.7%; in the assay on 786-0 renal, 38.3%; in the assay on COLO 205 colon it was 119%.

For the compound `O=S(=O)(Oc1ccc(Br)cc1)c1ccc(Cl)cc1`, the growth in the assay with NCI-H23 lung is 89.4%; in the assay on NCI-H226 lung, 100%; with NCI-H322M lung, 97.3%; in the assay with HOP-62 NSCLC, 105%; in the assay with NCI-H460 lung, 110%; in the assay on HOP-92 NSCLC, 102%. Besides, the growth is 97.4% with NCI-H522 lung, 101% in the assay with A549/ATCC NSCLC, 89.2% in the assay on 786-0 renal and 108% in the assay on COLO 205 colon.

For `CN1CCN(C(=O)C(C)(C)c2ccc(C(=O)Nc3cn4cc(-c5ccncc5)ccc4n3)cc2)CC1`, the growth was 10.1% with NCI-H23 lung; 9.69% (active) in the assay on NCI-H226 lung; 17% in the assay with NCI-H322M lung; 4.05% (active) in the assay on HOP-62 NSCLC; 10.8% in the assay on NCI-H460 lung; 3.02% (active) in the assay with HOP-92 NSCLC. The growth was -1.24% (active) with NCI-H522 lung, 10.2% in the assay on A549/ATCC NSCLC, -19.9% (active) in the assay with 786-0 renal and 2.48% (active) in the assay on COLO 205 colon.

For `O=C(Nc1ccc(Br)cc1)C1=NCCCCN1`, the growth in the assay with NCI-H23 lung was 85.1%; with NCI-H226 lung, 93.1%; with NCI-H322M lung, 98.1%; with HOP-62 NSCLC, 74.7%; in the assay with NCI-H460 lung, 89.5%; with HOP-92 NSCLC, 102%. Further, the growth with NCI-H522 lung is 82.9%; in the assay with A549/ATCC NSCLC it was 90.5%; with 786-0 renal, 96.2%; with COLO 205 colon, 110%.

The record behind these values is PubChem BioAssay (NCI).
